Test results published in PubChem BioAssay AID1259309 (ICCB-Longwood Screening Facility, Harvard Medical School, 2017).
Values joined by “and” are separate entries in the source; they are usually repeats but may differ in a detail not shown here. Equal values may be shown once. About 1,800 (0.55%) of roughly 330,000 compounds were called active. For the sample, actives were picked, then their nearest neighbours and some compounds at random. Unmarked numbers belong to inactive results. Cut-off read from the data, not from the text of the source: active = growth inhibition above about 68%; inactive = the rest.

Experiment: growth inhibition of ugtP-null S. aureus, primary screen, RN4220 ugtP deletion, OD600 (AID 1259309);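 note: plate controls were untreated wells for no effect and antibiotic for full effect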
Details: 16 h, hits give high values
For `Cn1c2ccccc2c2cc(C=NNC(=O)c3ccc(N)cc3)ccc21`, the growth inhibition was -2.18%.
For `Cc1ccc(C)c(NC(=O)c2cc(-c3cc(C)cc(C)c3O)n[nH]2)c1`, the growth inhibition was 99.5% (active).
With `CCOC(=O)C1(CCOc2ccccc2)CCN(Cc2cc(OC)cc(OC)c2)CC1` the growth inhibition was 2.42%.
Work on `Cc1ccccc1NC(=O)CSC(=O)c1ccccc1` yielded a growth inhibition of 5.32%.
With `O=C(NC(=S)Nc1ccc(S(=O)(=O)Nc2ncccn2)cc1)c1cccc(Br)c1` the growth inhibition was -8.14%.
In the case of `COC(=O)C1=C(C(=O)OC)C2N(C)c3ccccc3[C@@]23CC(C(=O)OC)N(C(C)=O)C3=N1` (stereo partly drawn), the growth inhibition is reported as 3.76%.
For `CC(C)=CCCC1(C)C=Cc2c(ccc3c2[nH]c2cc(O)c(C)cc23)O1` (stereo not drawn), the growth inhibition was 95.6% (active).
For `CS(=O)(=O)c1ccc(CNC(=O)[C@]2(C(F)(F)F)CC(CCc3ccccc3)CCCO2)cc1` (stereo partly drawn), the growth inhibition was -0.803%.
`COc1ccc(Cl)cc1C(=O)NNC(=S)NC(=O)/C=C/c1ccco1` showed a growth inhibition of -0.168%.
In the case of `Cn1cncc1C#Cc1c(-c2ccsc2)sc2ccccc12`, the growth inhibition is reported as 89% (active).
`CSc1ccc(C2=CC(=O)CC(c3ccc(F)cc3)C2)cc1` (stereo not drawn) gave a growth inhibition of -1.01%.
In the case of `Cc1ccc(CON=CCc2snc(Sc3ncc(C(F)(F)F)cc3Cl)c2C#N)cc1`, the growth inhibition is reported as 28%.
`CN1CCN(C(=O)COc2ccc(C(C)(C)C)cc2Br)CC1` gave a growth inhibition of -4.55%.
For `CNC(=S)NN=Cc1c(C(=O)OC)cnn1-c1ccc(F)cc1F`, the growth inhibition was 2.84%.
Work on `O=C(OCC(=O)c1c[nH]c2ccccc12)c1cccc(O)c1` yielded a growth inhibition of -15.2%.
For `Cc1nnc(SCC2=C(C(=O)O)N3C(=O)C(NC(=O)Cn4nc(C)c(Cl)c4C)C3SC2)s1` (stereo not drawn), the growth inhibition was 97.9% (active).
`Cc1cccc(-n2c(C)cc(C=NNC(=O)c3ccco3)c2C)c1` gave a growth inhibition of -2.71%.
In the case of `O=c1c2ccccc2nc(/C=C/c2ccc(F)cc2)n1-c1ccccc1O`, the growth inhibition is reported as 97.9% (active).
`Nc1nonc1-n1nnc(C(=O)NN=Cc2ccc(Cl)cc2Cl)c1CN1CCCCC1` gave a growth inhibition of 6.34%.
For `Cc1c(CN2CCC(CO)(CCOc3ccccc3)CC2)[nH]c2ccc(Cl)cc12`, the growth inhibition was 95.4% (active).
Work on `CC(=NNC(=O)c1ccco1)c1ccc(NC(=O)C(F)(F)F)cc1` yielded a growth inhibition of 0.661%.
With `CCC(C)N1CCC2(CC1)N=c1c(c3c4c5c(C)c(O)c3c(O)c1=NC(=O)C(C)=CC=CC(C)C(O)C(C)C(O)C(C)C(OC(C)=O)C(C)C(OC)C=CO[C@@](C)(O5)C4=O)N2` (stereo partly drawn) the growth inhibition was 99.6% (active).
In the case of `CCOC(=O)C1=C(c2ccc(OC)cc2)C(=O)c2ccccc2C1=O`, the growth inhibition is reported as 98.1% (active).
With `Oc1ccccc1C1=NN(c2ccccc2)C(c2ccccc2)C1` (stereo not drawn) the growth inhibition was 99.6% (active).
For `COc1cccc(C=NNC(=O)c2cc(-c3cccn3C)n[nH]2)c1`, the growth inhibition was -20.1%.
Compound `Cc1cccc(CCN2C(Nc3ccccc3)=NCC2CC(C)C)c1` (stereo not drawn) has a growth inhibition of 2.11%.
Work on `N#CC(=NNc1ccc(Cl)cc1)C(=N)N1CCCCC1` yielded a growth inhibition of -11.7%.
For `Cc1ccc(OCC(=O)NCCCNC(=O)c2ccco2)cc1C`, the growth inhibition was -2.8%.
`Clc1cc(-c2ccc(C=Nn3cnnc3)o2)ccc1Br` showed a growth inhibition of -3.77%.
For `O=C(CN1CCCCC1)Nc1ccc(Br)cc1C(=O)c1ccccc1Cl`, the growth inhibition was 88.6% (active).
In the case of `COc1ccccc1NC(=O)c1ccc2nc(N3C(=O)CCC3=O)sc2c1`, the growth inhibition is reported as -9.64%.
With `CSCc1cc(N2CCOCC2)nc(SCc2ccc(Cl)cc2Cl)n1` the growth inhibition was 93.1% (active).
With `COCc1cc(C)nc(OCC(=O)NN=Cc2ccc(C)cc2)c1C#N` the growth inhibition was 3.45%.
Work on `CC(C)NC(=O)CC(=O)NN=Cc1c(F)cccc1Cl` yielded a growth inhibition of -1.54%.
For `COc1ccccc1C(=O)NC(=S)Nc1ccccc1N1CCCCC1`, the growth inhibition was 93.3% (active).
In the case of `CCCCCCCCCCCCN1CC(=CC(=O)OCC)c2cc(C(F)(F)F)ccc2S1(=O)=O`, the growth inhibition is reported as 2.79%.
For `Cn1c2ccccc2c2nnc(NN=Cc3ccc(O)cc3)nc21`, the growth inhibition was 3.8%.
Compound `Cc1cc(C(=O)NN=C2CCCC(C)C2)n[nH]1` (stereo not drawn) has a growth inhibition of 1.57%.
Work on `CC(=NNC(=O)c1c(C)nc2ccccn12)c1ccccc1F` yielded a growth inhibition of 6.04%.
Compound `CCCCCN1CC(O)=C(c2ccccc2)C1=N` has a growth inhibition of 2.59%.
For `c1ccc(C2C3CN(Cc4cccnc4)C(c4ccccc4)C34CC2(c2ccccc2)C4)cc1` (stereo not drawn), the growth inhibition was 0.638%.
`COc1ccc(C(=O)NN=Cc2ccc(OC)c(CN3CCCc4ccccc43)c2)cc1` gave a growth inhibition of -10.3%.
In the case of `CC(C)c1ccc2c(c1)c(SC(C)(C)C)c(CC(C)(C)C(=O)O)n2Cc1ccc(Cl)cc1`, the growth inhibition is reported as 101% (active).
`Cc1ccccc1NC(=S)NNC(=O)c1cccc(Br)c1` gave a growth inhibition of 23.5%.
In the case of `COC(=O)c1ccc(-c2c(-c3ccccc3)ncc3cc(OC)c(OC)cc23)cc1`, the growth inhibition is reported as 97.6% (active).
Compound `CSCc1cc(N(C)C)nc(SCc2ccc(Cl)cc2Cl)n1` has a growth inhibition of 63.4%.
In the case of `CCCC(C#Cc1ccc(N(C)C)cc1)=C1c2ccccc2C(=O)N1c1ccccc1`, the growth inhibition is reported as 13.2%.
`Cc1ccc(S(=O)(=O)N(Cc2cccc([N+](=O)[O-])c2)C(=O)N2CCN(C)CC2)cc1` showed a growth inhibition of 2.43%.
In the case of `Cc1cc(C)n(C(=O)CCNC(=O)c2ccccc2Cl)n1`, the growth inhibition is reported as -2.2%.
Work on `Cc1cc(SCC(=O)NN=Cc2ccc(O)c(O)c2)nc2ccccc12` yielded a growth inhibition of -2.24%.
With `CCC1C/C(=C/c2cccs2)C(=O)/C(=C/c2cccs2)C1` (stereo not drawn) the growth inhibition was 94.7% (active).
Work on `CCCCCn1c(=O)c(C(=O)NCc2ccccn2)c(O)c2ccccc21` yielded a growth inhibition of 10.1%.
In the case of `O=C(CCl)N(Cc1cccc([N+](=O)[O-])c1)c1cccc(Cl)c1`, the growth inhibition is reported as 97.8% (active).
`S=C(NCCN1CCOCC1)NN=Cc1ccccc1` showed a growth inhibition of -0.962%.
Work on `COc1ccc2c(C)cc3nnnn3c2c1` yielded a growth inhibition of 3.97%.
`Cc1cc(=O)n2[nH]c(-c3cccc(Cl)c3)cc2n1` showed a growth inhibition of -2.61%.
`C[C@]12CCC3c4ccc(O)cc4CCC3C1CCC2OC(=O)CCC(=O)O` (stereo partly drawn) showed a growth inhibition of 1.18%.
Compound `COc1ccc(-c2cc3ncccc3cn2)cc1` has a growth inhibition of 7.34%.
For `O=C(NN=Cc1cccnc1)C1CC1(c1ccccc1)c1ccccc1` (stereo not drawn), the growth inhibition was 9.47%.
For `COc1ccc(C(=O)/C=C/c2cccnc2)c(OC)c1`, the growth inhibition was 5.58%.
With `O=C(Nc1ncc([N+](=O)[O-])s1)C1COc2ccccc2O1` (stereo not drawn) the growth inhibition was 90.5% (active).
Work on `N#C/C(=C/c1ccc(Cl)cc1)NC(=O)c1ccccc1` yielded a growth inhibition of -7.93%.
`COc1ccc(C=NNc2nn3cnnc3c3ccccc23)cc1` gave a growth inhibition of 12.2%.
`Cc1cccc(OCC(=O)NC2CC(C)(C)NC(C)(C)C2)c1` showed a growth inhibition of -2.79%.
`CSCCC(NC(=O)c1ccc(Cl)cc1Cl)C(=O)NNC(=O)c1csc(N2CCOCC2)n1` (stereo not drawn) showed a growth inhibition of 6.67%.
`CCC(=O)CC(c1ccc([N+](=O)[O-])cc1)c1c(O)c2ccccc2oc1=O` (stereo not drawn) gave a growth inhibition of 12%.
With `COc1cccc(-c2nnc(NC(=O)c3ccc(S(=O)(=O)N(CC(C)C)CC(C)C)cc3)o2)c1` the growth inhibition was 100% (active).
Compound `Cc1ccc2nc(NN=Cc3ccccc3C#N)nc(-c3ccccc3)c2c1` has a growth inhibition of 11.2%.
For `CCCc1cc(-c2nc(-c3ccc(C)cc3)cs2)ccn1`, the growth inhibition was 16.9%.
`O=C(NN=Cc1ccncc1)c1cccc(NC(=O)c2ccc(Cl)cc2)c1` showed a growth inhibition of -6.73%.
Work on `CCN(CC)c1ccc(C=NNC(=O)c2c[nH]c3ccccc23)cc1` yielded a growth inhibition of -5.72%.
With `OCc1ccc(-c2ccccc2)c(-c2ccccc2)c1` the growth inhibition was 89.2% (active).
`CC(C)=CCc1ccc(O)c(=O)cc1C(C)C` gave a growth inhibition of -4.82%.
`Cc1ccc(-c2csc(N3CCCC3C(=O)NCCn3c(-c4ccncc4)nc4ccccc43)n2)cc1` (stereo not drawn) gave a growth inhibition of 12.4%.
For `CC(C)(C=NO)/[N+]([O-])=C/c1ccco1`, the growth inhibition was 3.75%.
Work on `CCOc1cc(C=NNC(=O)c2cccc(S(=O)(=O)N3CCOCC3)c2)ccc1OCC(=O)N(C)C` yielded a growth inhibition of 7.71%.
With `COc1ccc(CC2CN3C(=NCC3C)N2CCNC(=O)CCC2CCCCC2)cc1` (stereo not drawn) the growth inhibition was -6.07% and 2.3%.
With `COc1ccccc1C(=O)Nc1ccccc1C(=O)Nc1ccccc1` the growth inhibition was 6.78%.
In the case of `CC(C)(C)c1cc(C(=O)NN=Cc2ccccn2)n[nH]1`, the growth inhibition is reported as 4.75%.
`O=C(NN=Cc1ccsc1)c1cc(-c2cccs2)nc2ccccc12` gave a growth inhibition of -4.48%.
Compound `COc1ccccc1C(=O)NCC(=O)OCC(=O)Nc1nnc(-c2ccccc2)o1` has a growth inhibition of -1.67%.
With `CCc1nnc(NN=Cc2c(Cl)cccc2Cl)n1N` the growth inhibition was -4.51%.
In the case of `CC(=O)CC1c2cc(C(F)(F)F)ccc2S(=O)(=O)N1C1CCCC1` (stereo not drawn), the growth inhibition is reported as -1.55%.
In the case of `CCc1nc(C)ccc1OCC(=O)N(CC)CC`, the growth inhibition is reported as 2.97%.
With `CCC1=C(OC(=O)N(CC)CC)N2C(=O)OC(=NCC3CC3)[C@]2(Cc2ccccc2)C2C1=CCC1C(=O)N(CC(=O)OC)C(=O)C12` (stereo partly drawn) the growth inhibition was 5.55%.
`OCCNc1nc(Nc2ccc(Cl)c(Cl)c2)nc2ccccc12` showed a growth inhibition of -40.3%.
`COC(=O)Cc1ccc(OCC(=O)NC2CCCC2)cc1` showed a growth inhibition of 5.86%.
With `COc1ccc2c(c1OC)CN1CCc3cc4c(cc3C1C2O)OCO4` (stereo not drawn) the growth inhibition was 15.5%.
With `O=S(=O)(N=C(c1ccccc1Cl)N1CCOCC1)c1ccccc1` the growth inhibition was -1.9%.
`C=CCn1c(N=Cc2ccc(OC)cc2)nc2ccccc21` gave a growth inhibition of 7.61%.
With `COc1ccc(-c2cc(C3CCN(c4ncccc4[N+](=O)[O-])CC3)[nH]n2)cc1` the growth inhibition was 100% (active).
`COc1ccc(CCNC(=O)C(Sc2ccccn2)c2ccccc2)cc1OC` (stereo not drawn) gave a growth inhibition of 9.85%.
`COc1ccc(C=NNC(=O)CN2CCCC2)cc1` gave a growth inhibition of 3.93%.
Work on `O=C(CON=Cc1c(Cl)cccc1Cl)NNC(=O)c1cccc(Cl)c1` yielded a growth inhibition of 2.89%.
In the case of `CCC(C)(C)c1ccc(OCC(=O)N(C)C)c(C(C)(C)CC)c1`, the growth inhibition is reported as 93.1% (active).
For `O=C1C2N=NN(CC(=O)N3N=C(c4cccc5ccccc45)CC3c3ccccc3)C2C(=O)N1c1ccccc1` (stereo not drawn), the growth inhibition was -9.34%.
Work on `O=C(c1cccc([N+](=O)[O-])c1)N1CCN(Cc2ccccc2)CC1` yielded a growth inhibition of 9.07%.
`O=C(Oc1ccc(C=NNc2ccccc2)cc1)c1ccccc1` gave a growth inhibition of -8.03%.
